Data from PubChem BioAssay.

Tested on: Human papillomavirus type 1a E7 protein (residues 1-88)
Assay: HPV1a E7 small-molecule binders, primary screen, biochemical, small-molecule microarray, residues 1-88, 635 nm (AID 1129)
Conditions: small-molecule microarray binding, fluorescence 635 nm; higher = more signal

SMILES	composite z-score
C=C(CCCC)C(=O)CC[C@H](OC(=O)c1cccnc1)c1ccc(CO)o1	1.2
COc1ccc(C#Cc2ccc3c(c2)[C@]2(C(=O)N3)[C@H](c3ccc(OCCO)cc3)N3[C@H](c4ccccc4)[C@H](c4ccccc4)OC(=O)[C@H]3[C@@H]2C(=O)O)cc1	1.22
COC(=O)[C@@]1(Cc2ccc(F)cc2)[C@H]2c3cc(C(=O)N(C)C)n(CCN4CCOCC4)c3C[C@H]2CN1C(=O)c1ccccc1	1.19
CCCC[C@@H]1C[C@H]1[C@@H](NC(=O)c1ccc(C(F)(F)F)cc1)c1ccc(C(=O)OC)cc1	0.411
COC(=O)[C@@]1(Cc2ccccc2)[C@@H]2[C@@H](CC(=O)[C@H]2CC(=O)C(=O)N(C)C)CN1C(=O)c1ccccc1	0.577
COC(=O)[C@@]1(Cc2ccc(OC)cc2)[C@H]2c3cc(C(=O)N4CCCC4)n(CCc4ccc(OC)c(Br)c4)c3C[C@H]2CN1C(=O)c1ccccc1	1.16
O=C1NC(=O)C2C1C=CC(C(O)c1cccc(O)c1)N2Nc1ccc(Cl)cc1Cl (stereo not drawn)	-0.0332
C=C(COC)C(=O)CC[C@@H](OC(C)=O)c1ccc(OCCO)cc1	-0.358

Biological target: Focal adhesion kinase 1 (Homo sapiens) (UniProt Q05397)
Assay: small-molecule microarray binders of FAK, primary screen, biochemical, 635/667 nm fluorescence, BSA, DTT (AID 1130);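 further: composite of spot emission at 667 nm and signal to noise over triplicate slides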
Conditions: PTK2 binding, 635 nm fluorescence, higher = more signal

Sequence of Focal adhesion kinase 1 (Homo sapiens) (Q05397 whole entry, looked up): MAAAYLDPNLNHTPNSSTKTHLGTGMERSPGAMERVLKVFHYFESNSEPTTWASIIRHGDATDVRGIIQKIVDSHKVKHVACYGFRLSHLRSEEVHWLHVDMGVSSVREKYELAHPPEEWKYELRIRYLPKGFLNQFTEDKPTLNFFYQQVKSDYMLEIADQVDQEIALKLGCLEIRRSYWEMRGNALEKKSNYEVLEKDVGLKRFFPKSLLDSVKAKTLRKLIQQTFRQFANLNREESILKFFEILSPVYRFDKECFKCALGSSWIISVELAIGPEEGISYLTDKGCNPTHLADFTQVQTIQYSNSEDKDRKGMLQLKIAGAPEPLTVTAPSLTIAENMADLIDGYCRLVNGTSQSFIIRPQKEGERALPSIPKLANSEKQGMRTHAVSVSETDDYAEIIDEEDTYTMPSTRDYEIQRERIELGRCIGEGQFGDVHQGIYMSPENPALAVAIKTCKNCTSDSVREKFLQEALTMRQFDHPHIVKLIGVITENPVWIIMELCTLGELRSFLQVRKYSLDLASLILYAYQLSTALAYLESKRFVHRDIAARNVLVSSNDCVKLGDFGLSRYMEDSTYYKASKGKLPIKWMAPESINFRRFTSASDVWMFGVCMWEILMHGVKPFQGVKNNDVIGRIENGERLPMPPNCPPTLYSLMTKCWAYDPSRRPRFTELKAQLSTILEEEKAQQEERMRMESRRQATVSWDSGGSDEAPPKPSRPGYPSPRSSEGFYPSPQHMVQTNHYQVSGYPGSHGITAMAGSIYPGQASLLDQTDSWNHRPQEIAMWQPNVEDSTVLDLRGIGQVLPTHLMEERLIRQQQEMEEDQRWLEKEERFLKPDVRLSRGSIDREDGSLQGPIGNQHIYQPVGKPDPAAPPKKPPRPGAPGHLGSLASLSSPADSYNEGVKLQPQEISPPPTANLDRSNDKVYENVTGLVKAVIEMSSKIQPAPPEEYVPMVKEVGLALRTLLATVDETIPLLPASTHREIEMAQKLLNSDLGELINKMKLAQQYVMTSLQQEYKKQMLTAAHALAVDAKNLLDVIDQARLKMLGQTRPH

SMILES	composite z-score
CCCCN1CC=CC23O[C@@H]4C=CCOC(=O)[C@@H]4[C@H]2C(=O)N(CCO)[C@@H]3C1=O (stereo partly drawn)	-0.681
C=CC[C@@]12N=C(c3ccc(OCCCO)cc3)O[C@@H]1c1ccccc1N(Cc1ccccc1)C2=O	0.986
COCCOC(=O)N1C(=O)[C@@]2(c3cc(C#CCC(C(=O)OC)C(=O)OC)ccc31)[C@H](C(N)=O)[C@H]1C(=O)O[C@H](c3ccccc3)[C@H](c3ccccc3)N1[C@@H]2c1ccc(OCCO)cc1	0.985
CCOC(=O)C1=C(C(=O)OCC)N(S(=O)(=O)CC[Si](C)(C)C)[C@H](c2ccccc2)CC1	-0.069
COC(=O)C1=CC(CCCO)=CC(c2ccc(CN3CCCC3)cc2)N(Cc2sc3ccccc3c2Cl)C=C1C(=O)OC (stereo not drawn)	0.579
C=CCNC(=O)[C@@H]1[C@H]2C(=O)O[C@H](c3ccccc3)[C@H](c3ccccc3)N2[C@H](c2ccc(O)cc2)[C@@]12C(=O)Nc1ccc(C#CC3(O)CCCCCC3)cc12	1.31
NC(=O)NCC#Cc1ccc2c(c1)[C@]1(C(=O)N2)[C@H](C(=O)Nc2nc3ccccc3s2)[C@H]2C(=O)O[C@H](c3ccccc3)[C@H](c3ccccc3)N2[C@@H]1c1ccc(OCCO)cc1	0.268
COCCOC(=O)N1C(=O)[C@@]2(c3cc(C#CC4(O)CCCCCC4)ccc31)[C@H](c1ccccc1OCCO)N1[C@H](c3ccccc3)[C@H](c3ccccc3)OC(=O)[C@H]1[C@@H]2C(=O)N1CCCCCCC1	0.504
COCCOC(=O)N1C(=O)[C@@]2(c3cc(C#CCCO)ccc31)[C@H](C(=O)N1CCc3cc(OC)c(OC)cc3C1)[C@H]1C(=O)O[C@H](c3ccccc3)[C@H](c3ccccc3)N1[C@@H]2c1ccccc1OCCO	0.496
[N-]=[N+]=NCc1ccccc1[C@H]1OC(c2ccc(OCCCO)cc2)=N[C@@]1(Cc1ccccc1)C(=O)N1CCOCC1	0.46
C=CCOC(=O)[C@H]1[C@@H]2C(=O)O[C@@H](c3ccccc3)[C@@H](c3ccccc3)N2[C@@H](c2ccc(OCCOC(=O)[C@@H]3C[C@@H]4C(=O)N[C@@H](CC(C)C)C(=O)N4[C@@H]3c3ccc(O)cc3)cc2)[C@]12C(=O)Nc1ccc(I)cc12	0.443
COCCOC(=O)N1C(=O)[C@@]2(c3cc(C#CCC(C(=O)OC)C(=O)OC)ccc31)[C@H](C(=O)N1CCc3cc(OC)c(OC)cc3C1)[C@H]1C(=O)O[C@H](c3ccccc3)[C@H](c3ccccc3)N1[C@@H]2c1ccc(O)cc1	0.221
O=C1c2ccccc2[C@@]2(Cc3ccccc3N(Cc3ccccc3)C2=O)[C@H](c2ccc(CO)cc2)N1Cc1ccccc1	-0.667
CN(C)CCCC[C@@H]1NC(=O)[C@@H]2C[C@H](C(=O)NCCCCCCNC(=O)CS)[C@H](c3cccc(OCCO)c3)N2C1=O	0.819
CCCC[C@H]1OB(O)C[C@H]2C1=C(COC)C[C@H]1C(=O)C=CC(=O)[C@H]12	-0.0157
C=C(/C(=C/C[C@@H](OC(C)=O)c1ccccc1OCCO)c1cc(C(=O)OC)ccc1OC)C(C)C	0.0593
C=C(CCCC)/C(=C/C[C@H](OC(C)=O)c1cccc(OCCO)c1)c1cc(C(=O)OC)ccc1OC	-0.325
CN(C)CCCC[C@@H]1NC(=O)[C@@H]2C[C@H](C(=O)NCc3ccc(F)cc3)[C@H](c3ccc(O)cc3)N2C1=O	-0.103

SMILES	composite z-score
C=CCNC(=O)[C@@H]1[C@H]2C(=O)O[C@H](c3ccccc3)[C@H](c3ccccc3)N2[C@H](c2ccccc2OCCO)[C@@]12C(=O)N(C(=O)OCCOC)c1ccc(C#CCCO)cc12	0.988
C=CCC(OC(C)=O)[C@@H]1[C@@H](N(Cc2cc3ccccc3o2)C(=O)c2ccc(-c3ccccc3)cc2)c2cc(OCCCO)ccc2N1C(=O)c1ccc2ccccc2n1 (stereo partly drawn)	0.202
COc1ccc(C#Cc2ccc3c(c2)[C@]2(C(=O)N3)[C@H](C(=O)Nc3nc4ccccc4s3)[C@H]3C(=O)O[C@H](c4ccccc4)[C@H](c4ccccc4)N3[C@@H]2c2ccc(OCCO)cc2)cc1	0.266
C=CCC(OC(C)=O)[C@@H]1[C@@H](N(Cc2cc3ccccc3o2)C(=O)Cc2ccc(OC)cc2)c2cc(OCCCO)ccc2N1C(=O)Cc1ccc(OC)cc1 (stereo partly drawn)	0.517
COCCOC(=O)N1C(=O)[C@@]2(c3cc(C#CC4(O)CCCCCC4)ccc31)[C@H](C(=O)NC[C@H](O)c1ccccc1)[C@H]1C(=O)O[C@H](c3ccccc3)[C@H](c3ccccc3)N1[C@@H]2c1ccc(O)cc1	0.392
Cc1c(NC(=O)/C(C#N)=C/c2ccc(Cl)cc2)c(=O)n(-c2ccccc2)n1C	-0.171
CCCC=C(CCC)[C@@H](NS(=O)(=O)c1ccc(Cl)cc1)c1ccccc1	0.884
CN(C)CCCNC(=O)[C@@]1(Cc2ccccc2I)c2ccccc2C(=O)N(Cc2ccccc2)[C@H]1c1ccc(CO)cc1	0.658
CCOC(=O)C[C@H]1[C@H](OC(=O)c2ccc(-c3ccccc3)cc2)[C@@H](NC(=O)c2ccc3ccccc3c2)c2cc(OCCCO)ccc2N1C(=O)c1ccccc1	0.19
C=C(CCCC)C(=O)CC[C@H](OC(=O)c1cccnc1)c1ccc(CO)o1	-0.188
COc1ccc(C#Cc2ccc3c(c2)[C@]2(C(=O)N3)[C@H](c3ccc(OCCO)cc3)N3[C@H](c4ccccc4)[C@H](c4ccccc4)OC(=O)[C@H]3[C@@H]2C(=O)O)cc1	0.583
COC(=O)[C@@]1(Cc2ccc(F)cc2)[C@H]2c3cc(C(=O)N(C)C)n(CCN4CCOCC4)c3C[C@H]2CN1C(=O)c1ccccc1	1.14
CCCC[C@@H]1C[C@H]1[C@@H](NC(=O)c1ccc(C(F)(F)F)cc1)c1ccc(C(=O)OC)cc1	0.135
COC(=O)[C@@]1(Cc2ccccc2)[C@@H]2[C@@H](CC(=O)[C@H]2CC(=O)C(=O)N(C)C)CN1C(=O)c1ccccc1	0.434
COC(=O)[C@@]1(Cc2ccc(OC)cc2)[C@H]2c3cc(C(=O)N4CCCC4)n(CCc4ccc(OC)c(Br)c4)c3C[C@H]2CN1C(=O)c1ccccc1	0.946
O=C1NC(=O)C2C1C=CC(C(O)c1cccc(O)c1)N2Nc1ccc(Cl)cc1Cl (stereo not drawn)	0.263
C=C(COC)C(=O)CC[C@@H](OC(C)=O)c1ccc(OCCO)cc1	-0.822
